For some assays here: Results with a measured potency or affinity are listed apart.
Assays:
Design in all cases: scale not given: direction of the effect not stated beside the values
[1] = target: Protein translocase subunit SecA (Escherichia coli (strain K12)) (UniProt P10408); experiment: Assay to Identify E. coli SecA ATPase Inhibitors; type: functional; settings: 30 µM
[2] = target: T1, Ubiquitin-activating enzyme e1, putative (Leishmania donovani (strain BPK282A1)) (UniProt E9BSI1); experiment: Leishmania donovani Ubiquitin Activating Enzyme (LdE1); type: functional; settings: 30 µM
T1 sequence (whole entry): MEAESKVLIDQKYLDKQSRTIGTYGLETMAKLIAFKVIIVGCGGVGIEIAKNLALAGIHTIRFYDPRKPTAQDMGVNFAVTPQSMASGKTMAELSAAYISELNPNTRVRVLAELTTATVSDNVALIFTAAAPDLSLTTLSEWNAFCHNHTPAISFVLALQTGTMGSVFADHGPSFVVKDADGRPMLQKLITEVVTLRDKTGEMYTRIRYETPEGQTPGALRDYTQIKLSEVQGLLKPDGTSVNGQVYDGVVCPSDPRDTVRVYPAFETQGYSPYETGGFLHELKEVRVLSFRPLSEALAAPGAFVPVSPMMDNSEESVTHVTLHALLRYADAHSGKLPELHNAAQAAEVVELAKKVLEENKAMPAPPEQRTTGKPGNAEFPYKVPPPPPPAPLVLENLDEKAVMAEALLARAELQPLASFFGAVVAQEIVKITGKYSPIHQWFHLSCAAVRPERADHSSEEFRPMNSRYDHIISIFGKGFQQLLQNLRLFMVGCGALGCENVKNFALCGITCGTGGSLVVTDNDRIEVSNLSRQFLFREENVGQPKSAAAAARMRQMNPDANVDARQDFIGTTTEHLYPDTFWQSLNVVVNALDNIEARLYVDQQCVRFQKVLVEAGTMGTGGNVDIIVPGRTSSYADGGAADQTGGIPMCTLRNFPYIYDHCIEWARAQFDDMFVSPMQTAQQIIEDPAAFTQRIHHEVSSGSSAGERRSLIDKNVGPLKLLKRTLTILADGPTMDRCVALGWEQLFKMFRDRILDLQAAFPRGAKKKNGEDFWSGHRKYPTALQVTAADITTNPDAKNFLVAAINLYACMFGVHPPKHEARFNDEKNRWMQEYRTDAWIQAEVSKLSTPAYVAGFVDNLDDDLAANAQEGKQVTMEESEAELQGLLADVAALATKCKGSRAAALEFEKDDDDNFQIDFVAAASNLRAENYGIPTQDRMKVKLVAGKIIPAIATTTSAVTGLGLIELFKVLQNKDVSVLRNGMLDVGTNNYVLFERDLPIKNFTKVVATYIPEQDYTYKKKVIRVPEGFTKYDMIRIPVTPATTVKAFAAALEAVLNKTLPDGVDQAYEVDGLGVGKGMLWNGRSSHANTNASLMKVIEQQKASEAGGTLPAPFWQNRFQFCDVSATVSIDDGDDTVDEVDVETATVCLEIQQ

[3] = target: AMP-activated protein kinase, AMPK (Homo sapiens) (UniProt P54646+O43741+P54619+Q9UGJ0+Q9Y478+Q13131+Q9UGI9); experiment: AMP-dependent Kinase enzyme assay. An in vitro enzyme assay that detects ADP turnover that is directly proportional to AMPK activity. This uses naive AMPK that is activated during the assay with MK-8722; type: functional; settings: 30 µM
[4] = target: Sialic acid-binding Ig-like lectin 9 (Homo sapiens) (UniProt Q9Y336); experiment: Hs-Siglec9 ALPHAscreen SOP 20170721; settings: 10 µM
Sequence of Sialic acid-binding Ig-like lectin 9 (Homo sapiens) (Q9Y336 whole entry): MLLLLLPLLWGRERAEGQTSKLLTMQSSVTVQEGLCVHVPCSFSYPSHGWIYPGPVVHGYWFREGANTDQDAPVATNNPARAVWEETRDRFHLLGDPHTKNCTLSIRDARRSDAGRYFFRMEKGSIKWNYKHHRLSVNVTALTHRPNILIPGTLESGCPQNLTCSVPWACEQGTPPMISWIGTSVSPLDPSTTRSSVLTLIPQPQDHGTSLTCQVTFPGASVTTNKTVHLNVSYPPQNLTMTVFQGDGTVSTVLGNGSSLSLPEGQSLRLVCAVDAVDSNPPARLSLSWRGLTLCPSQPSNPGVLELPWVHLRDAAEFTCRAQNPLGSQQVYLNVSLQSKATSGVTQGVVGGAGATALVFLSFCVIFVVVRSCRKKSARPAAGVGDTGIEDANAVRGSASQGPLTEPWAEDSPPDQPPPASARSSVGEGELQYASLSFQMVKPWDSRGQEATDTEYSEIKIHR

Trypanosoma cruzi = experiment: Trypanosoma cruzi phosphomannomutase and mannose-1-phosphate guanylyltransferase assay; type: functional; settings: 10 µM
[5] = target: T2, Arginase-2, mitochondrial (Homo sapiens) (UniProt P78540); experiment: in vitro enzyme assay to detect the production of urea directly proportional to the activity of Arginase II; type: functional; settings: 33.3 µM; note: in the data most compounds retested in dose-response had high values
T2 sequence (whole entry): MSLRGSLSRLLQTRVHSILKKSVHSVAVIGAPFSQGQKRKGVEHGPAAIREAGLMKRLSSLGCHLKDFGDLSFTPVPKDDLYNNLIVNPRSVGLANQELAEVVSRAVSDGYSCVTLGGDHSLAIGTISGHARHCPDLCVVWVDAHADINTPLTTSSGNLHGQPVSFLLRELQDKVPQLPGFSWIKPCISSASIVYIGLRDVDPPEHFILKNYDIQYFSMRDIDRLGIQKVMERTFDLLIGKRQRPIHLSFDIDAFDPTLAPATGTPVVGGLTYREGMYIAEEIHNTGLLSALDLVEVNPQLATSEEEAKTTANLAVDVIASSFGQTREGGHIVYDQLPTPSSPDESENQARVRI

[6] = target: T3, Proteasome subunit beta (Trypanosoma cruzi) (UniProt O96673); experiment: Trypanosoma cruzi proteasome chymotrypsin-like activity (TcProtChymo) assay.; note: in the data most compounds retested in dose-response had high values; type: functional; settings: 9.37 µM
T3 sequence (whole entry): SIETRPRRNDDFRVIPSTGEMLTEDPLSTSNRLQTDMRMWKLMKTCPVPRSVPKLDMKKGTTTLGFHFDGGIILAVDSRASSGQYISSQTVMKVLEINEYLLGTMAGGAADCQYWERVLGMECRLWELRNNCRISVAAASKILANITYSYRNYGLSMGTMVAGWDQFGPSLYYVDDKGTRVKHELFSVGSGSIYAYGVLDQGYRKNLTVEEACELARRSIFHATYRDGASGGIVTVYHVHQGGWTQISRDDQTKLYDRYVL

Homo sapiens = species: Homo sapiens; experiment: To identify inhibition of the IFN signalling (Jak-Stat) pathway via expression of an eGFP reporter gene under the control of an IFN-stimulated response element (ISRE) containing MxA promoter.; type: functional; settings: 30 µM
[7] = target: T4, Tyrosyl-tRNA synthetase, putative (Trypanosoma cruzi (strain CL Brener)) (UniProt Q4DSP6); experiment: Trypanosoma cruzi tyrosyl tRNA synthetase (TcYRS) _High Tyrosine SOP; type: functional; settings: 30 µM; note: in the data most compounds retested in dose-response had high values
T4 sequence (whole entry): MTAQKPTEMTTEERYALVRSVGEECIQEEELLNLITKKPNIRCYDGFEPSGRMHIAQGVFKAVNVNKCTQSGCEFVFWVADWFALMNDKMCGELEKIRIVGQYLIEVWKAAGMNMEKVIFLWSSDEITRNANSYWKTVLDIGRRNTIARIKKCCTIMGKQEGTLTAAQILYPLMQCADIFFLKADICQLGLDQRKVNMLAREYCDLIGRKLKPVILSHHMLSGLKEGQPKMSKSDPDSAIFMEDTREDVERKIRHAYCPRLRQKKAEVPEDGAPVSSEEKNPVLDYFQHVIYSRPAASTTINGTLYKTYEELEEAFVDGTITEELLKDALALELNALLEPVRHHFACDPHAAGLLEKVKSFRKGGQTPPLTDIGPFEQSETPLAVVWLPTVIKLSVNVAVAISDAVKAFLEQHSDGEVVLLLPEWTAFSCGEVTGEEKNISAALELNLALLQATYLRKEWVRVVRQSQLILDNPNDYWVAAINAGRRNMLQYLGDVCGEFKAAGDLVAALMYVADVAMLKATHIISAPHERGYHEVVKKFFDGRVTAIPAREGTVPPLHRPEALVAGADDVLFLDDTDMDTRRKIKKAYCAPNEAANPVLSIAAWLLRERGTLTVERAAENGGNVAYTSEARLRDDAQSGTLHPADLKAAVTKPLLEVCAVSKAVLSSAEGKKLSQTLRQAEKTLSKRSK

[8] = target: T4, Tyrosyl-tRNA synthetase, putative (Trypanosoma cruzi (strain CL Brener)); experiment: Trypanosoma cruzi tyrosyl tRNA synthetase (TcYRS) SOP; type: functional; settings: 30 µM
[9] = target: Chromo domain-containing protein 1 (Saccharomyces cerevisiae (strain ATCC 204508 / S288c) (Baker's yeast)) (UniProt P32657); experiment: ScCHD-1 Enzyme Inhibition Assay; type: functional; settings: 30 µM; note: in the data most compounds retested in dose-response had high values
Sequence of Chromo domain-containing protein 1 (Saccharomyces cerevisiae (strain ATCC 204508 / S288c) (Baker's yeast)) (P32657 whole entry, the tested form may be a part): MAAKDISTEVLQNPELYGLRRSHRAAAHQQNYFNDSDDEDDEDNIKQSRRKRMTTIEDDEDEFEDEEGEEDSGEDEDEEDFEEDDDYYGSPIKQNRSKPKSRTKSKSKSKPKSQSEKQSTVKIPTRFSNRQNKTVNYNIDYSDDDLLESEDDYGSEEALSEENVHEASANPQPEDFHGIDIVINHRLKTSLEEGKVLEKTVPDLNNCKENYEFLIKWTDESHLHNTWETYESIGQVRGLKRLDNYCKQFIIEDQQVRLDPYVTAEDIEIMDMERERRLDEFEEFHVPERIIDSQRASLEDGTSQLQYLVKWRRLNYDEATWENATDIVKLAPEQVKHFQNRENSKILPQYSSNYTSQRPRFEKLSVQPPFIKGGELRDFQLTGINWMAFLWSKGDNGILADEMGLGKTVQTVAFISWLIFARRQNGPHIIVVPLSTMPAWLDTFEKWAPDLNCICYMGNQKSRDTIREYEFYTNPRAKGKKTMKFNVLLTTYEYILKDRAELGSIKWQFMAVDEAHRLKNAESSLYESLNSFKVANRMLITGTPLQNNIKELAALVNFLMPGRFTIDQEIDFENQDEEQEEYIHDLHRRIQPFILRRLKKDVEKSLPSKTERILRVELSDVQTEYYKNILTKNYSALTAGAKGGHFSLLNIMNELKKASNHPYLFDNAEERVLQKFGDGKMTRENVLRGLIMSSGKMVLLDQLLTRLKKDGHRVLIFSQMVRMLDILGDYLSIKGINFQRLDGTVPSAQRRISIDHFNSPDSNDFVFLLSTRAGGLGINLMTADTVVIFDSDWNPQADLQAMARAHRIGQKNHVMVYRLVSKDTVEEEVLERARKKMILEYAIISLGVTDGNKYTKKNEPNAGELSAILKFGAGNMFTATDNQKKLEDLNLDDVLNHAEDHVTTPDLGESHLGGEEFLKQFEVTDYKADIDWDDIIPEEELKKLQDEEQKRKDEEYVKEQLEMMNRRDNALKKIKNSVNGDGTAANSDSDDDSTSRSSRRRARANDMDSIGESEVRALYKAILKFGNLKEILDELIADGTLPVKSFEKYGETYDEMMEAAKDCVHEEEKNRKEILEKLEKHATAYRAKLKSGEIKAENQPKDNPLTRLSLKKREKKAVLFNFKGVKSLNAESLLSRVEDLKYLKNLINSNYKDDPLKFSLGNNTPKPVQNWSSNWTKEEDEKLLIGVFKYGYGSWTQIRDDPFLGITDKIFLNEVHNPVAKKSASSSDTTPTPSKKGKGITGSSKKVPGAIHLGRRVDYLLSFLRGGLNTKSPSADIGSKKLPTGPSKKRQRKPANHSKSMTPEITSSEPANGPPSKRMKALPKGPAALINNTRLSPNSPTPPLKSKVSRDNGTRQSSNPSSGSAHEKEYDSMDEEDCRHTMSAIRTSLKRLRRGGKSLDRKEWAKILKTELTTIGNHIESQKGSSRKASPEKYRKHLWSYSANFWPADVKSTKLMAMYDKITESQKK

Sequence of Protein translocase subunit SecA (Escherichia coli (strain K12)) (P10408 whole entry): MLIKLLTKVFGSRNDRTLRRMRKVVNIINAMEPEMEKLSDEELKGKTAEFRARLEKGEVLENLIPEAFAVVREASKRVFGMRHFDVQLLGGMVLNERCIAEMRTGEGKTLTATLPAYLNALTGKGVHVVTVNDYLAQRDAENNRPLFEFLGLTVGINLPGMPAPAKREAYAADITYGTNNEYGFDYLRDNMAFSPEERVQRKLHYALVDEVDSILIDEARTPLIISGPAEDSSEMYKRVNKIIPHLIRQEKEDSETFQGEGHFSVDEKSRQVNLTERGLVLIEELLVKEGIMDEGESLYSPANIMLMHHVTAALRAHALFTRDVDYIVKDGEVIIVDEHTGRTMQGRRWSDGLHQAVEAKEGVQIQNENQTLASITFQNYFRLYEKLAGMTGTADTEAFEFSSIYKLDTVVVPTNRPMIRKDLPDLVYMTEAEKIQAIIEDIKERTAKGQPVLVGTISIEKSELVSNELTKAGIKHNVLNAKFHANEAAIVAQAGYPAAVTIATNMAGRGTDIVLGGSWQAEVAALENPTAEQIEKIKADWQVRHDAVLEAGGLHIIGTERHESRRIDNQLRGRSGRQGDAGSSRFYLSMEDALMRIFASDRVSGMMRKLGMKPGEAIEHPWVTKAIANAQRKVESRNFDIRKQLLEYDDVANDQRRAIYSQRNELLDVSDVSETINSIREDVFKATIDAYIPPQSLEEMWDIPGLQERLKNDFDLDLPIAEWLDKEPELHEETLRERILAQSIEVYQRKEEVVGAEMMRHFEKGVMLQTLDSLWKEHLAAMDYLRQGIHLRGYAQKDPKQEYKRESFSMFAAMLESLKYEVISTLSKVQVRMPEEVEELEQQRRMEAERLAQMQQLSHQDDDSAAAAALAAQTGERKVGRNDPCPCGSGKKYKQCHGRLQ

Row | SMILES | Percent Effect [1] | Percent Effect [2] | Percent Effect [3] | Percent Effect [4] | Percent Effect (Trypanosoma cruzi) | Percent Effect [5] | Percent Effect [6] | Percent Effect (Homo sapiens) | Percent Effect [7] | Percent Effect [8] | Percent Effect [9]
1 | CCCN1CCCn2nc(CNC(=O)CCc3scnc3C)cc2C1 | -2.71% | 20.8% | -13.3% | 19.9% | 3.98% | 8.39% | 16.7% | -7.34% | 5.26% | 17.9% | -7.37%
2 | CCCC(=O)Nc1sc(C(=O)OCC)c(C)c1C#N | 0.0516% | 7.79% | 24.2% | -8.77% | -5.42% | 8.39% | 10.4% | -0.547% | 1.06% | 16.7% | -3.68%
3 | COc1ccc(NC(=O)CCC2CCCN(Cc3ncon3)C2)c(C)c1 (stereo unspecified) | -3.42% | 2.67% | -0.626% | -0.0167% | -5.36% | -3.65% | 22% | 22.2% | 6.01% | 11.1% | -6.4%
4 | CCCNC(=O)c1cc2c([nH]c1=O)CC(c1cccs1)CC2=O (stereo unspecified) | 0.191% | 14.7% | 13.3% | 3.54% | 3.34% | -0.88% | 7.58% | 21% | -4.23% | 12.8% | -7.37%
5 | CSCCNC(=O)c1ccc(OC2CCN(CC(C)(C)C)CC2)c(Cl)c1 | -3.94% | 8.11% | -0.678% | 31.3% | 7.53% | 0.248% | 7.47% | -3.54% | 2.15% | 8.64% | -9.27%
6 | CCC(C)CNc1ccc2oc(COC)nc2c1 (stereo unspecified) | 7.14% | 32.4% | -44.5% | 7.84% | -5.08% | 6.67% | 20.9% | 42.4% | -6.93% | -11% | 4.53%
7 | COCC(=O)NCc1cccc(Br)c1 | -0.913% | 18.4% | -5.98% | -7.74% | 4.89% | 1.92% | 11.4% | 13.3% | 4.41% | 19.5% | -12.7%
8 | O=C(c1ccsc1)N1CC[C@H]2C[C@@H](c3nnc(C4CC4)o3)O[C@@H]2C1 | -1.93% | 7.79% | 1.35% | -4.04% | -1.08% | 12.3% | 19.5% | -4.29% | 2.12% | 11.5% | -7.52%
9 | CNc1cc2c(nn1)CCN(C(=O)c1cccc3c1OCO3)C2 | -5.03% | 5.2% | -9.97% | 7.76% | 3.75% | 2.49% | -5.07% | -5.98% | 4.85% | 7.32% | -2.55%
10 | Cc1nc[nH]c1CN1C[C@@H]2CC[C@H](C1)N(C(=O)CCNS(C)(=O)=O)C2 | -4.5% | -1.39% | -15.6% | 26.7% | 4.57% | 17.7% | 3.33% | -7.69% | 5.26% | 7.69% | -4.5%
11 | CCn1c(CN2CCCN(C(=O)OC)CC2)nc2c(F)cccc21 | -2.85% | 15.8% | -5.17% | 7.02% | -3.95% | 8.81% | 9.69% | -5.04% | 6.37% | 12.2% | -4.43%
12 | COc1ccc(NC(=O)C(c2cccc(F)c2)N2CCOCC2)cc1 (stereo unspecified) | -1.48% | 0% | 4.04% | 2.98% | -5.75% | 3.55% | 13.5% | 0.224% | 6.38% | 10.4% | -3.15%
13 | COc1cc2nc3n(c(=O)c2cc1OC)CCN(C(C)=O)CC3 | -1.86% | 4.05% | 9.32% | 3.01% | 0.593% | -1.16% | 5.62% | 11.5% | 1.07% | 11.7% | -1.39%
14 | Cc1nc(C2CCCN2CC(=O)N2CCCc3ccccc32)no1 (stereo unspecified) | -2.99% | -13.2% | -3.99% | 5.27% | 6.77% | 3.45% | 0% | 6.64% | 4.41% | 4.88% | -4.73%
15 | CCn1cnnc1CNC(=O)NC(C)c1cccs1 (stereo unspecified) | -1.87% | 23.4% | -0.473% | 11.3% | 1.5% | -5.69% | 3.38% | 10.1% | 4.85% | 21.9% | -8.5%
16 | O=C(NCC1CC1)Nc1cccc(N2CCN(CC3CC3)CC2)c1 | -6.91% | 13.5% | -7.28% | 31.9% | 5.38% | 1.24% | 6.78% | -5.11% | 3.23% | 16.1% | -13.1%
